# Only a selection was taken, and the strongest signals are over-represented in it overall.
# B1: Protectin (Homo sapiens), P13987 (protein)
# chain: MGIQGGSVLFGLLLVLAVFCHSGHSLQCYNCPNPTADCKTAVNCSSDFDACLITKAGLQVYNKCWKFEHCNFNDVTTRLRENELTYYCCKKDLCNFNEQLENGGTSLSEKTVLLLVTPFLAAAWSLHP
# B2: CALR truncated at D342 (Homo sapiens) (protein)
# chain: EPAVYFKEQFLDGDGWTSRWIESKHKSDFGKFVLSSGKFYGDEEKDKGLQTSQDARFYALSASFEPFSNKGQTLVVQFTVKHEQNIDCGGGYVKLFPNSLDQTDMHGDSEYNIMFGPDICGPGTKKVHVIFNYKGKNVLINKDIRCKDDEFTHLYTLIVRPDNTYEVKIDNSQVESGSLEDDWDFLPPKKIKDPDASKPEDWDERAKIDDPTDSKPEDWDKPEHIPDPDAKKPEDWDEEMDGEWEPPVIQNPEYKGEWKPRQIDNPDYKGTWIHPEIDNPEYSPDPSIYAYDNFGVLGLDLWQVKSGTIFDNFLITNDEAYAEEFGNETWGVTKAAEKQMKD
# Assays:
# Assay in all cases: glycan array binding signal (z-score within array); higher = stronger binding
# Conditions in all cases: glycan notation: IUPAC condensed, linker removed
# [1] = molecular target: Fuc(a1-2)Gal
# In short: (§1)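 The binding signal is a Z-score computed within each array and averaged over linkers. Arrays of the same protein sequence at different concentrations or buffers were also averaged together. Data originate from 3228 arrays in the Consortium for Functional Glycomics database, kept only where the protein sequence was available.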
# [2] = molecular target: Fuc(a1-2)Gal(b1-3)[Fuc(a1-4)]GlcNAc(b1-2)Man(a1-3)[Fuc(a1-2)Gal(b1-3)[Fuc(a1-4)]GlcNAc(b1-2)Man(a1-6)]Man(b1-4)GlcNAc(b1-4)GlcNAc
# In short: as §1
# [3] = molecular target: Fuc(a1-2)Gal(b1-3)[Fuc(a1-4)]GlcNAc(b1-3)[Gal(b1-4)GlcNAc(b1-6)]Gal(b1-4)Glc
# In short: as §1
# [4] = molecular target: Fuc(a1-2)Gal(b1-4)[Fuc(a1-3)]GlcNAc(b1-2)[Fuc(a1-2)Gal(b1-4)[Fuc(a1-3)]GlcNAc(b1-4)]Man(a1-3)[Fuc(a1-2)Gal(b1-4)[Fuc(a1-3)]GlcNAc(b1-2)Man(a1-6)]Man(b1-4)GlcNAc(b1-4)GlcNAc
# In short: as §1
# [5] = molecular target: Fuc(a1-2)Gal(b1-4)[Fuc(a1-3)]GlcNAc(b1-3)GalNAc
# In short: as §1
# [6] = molecular target: Fuc(a1-2)Gal6S(b1-4)Glc6S
# In short: as §1
# [7] = molecular target: Fuc(a1-3)GlcNAc
# In short: as §1
# [8] = molecular target: Fuc(a1-3)[Gal(b1-4)]GlcNAc
# In short: as §1
# [9] = molecular target: Fuc(a1-3)[Gal(b1-4)]GlcNAc(b1-6)GalNAc
# In short: as §1
# [10] = molecular target: Fuc(a1-3)[Gal(b1-4)]GlcNAc(b1-6)[Gal(b1-3)GlcNAc(b1-3)]Gal(b1-4)Glc
# In short: as §1
# [11] = molecular target: Gal(a1-3)Gal(b1-4)GlcNAc
# In short: as §1
# [12] = molecular target: Gal(b1-3)GalNAc(a1-3)[Fuc(a1-2)]Gal(b1-4)GlcNAc
# In short: as §1
# [13] = molecular target: Gal(b1-3)GlcNAc(b1-3)Gal(b1-4)Glc
# In short: as §1
# [14] = molecular target: Gal(b1-3)[Neu5Ac(a2-6)]GalNAc
# In short: as §1
# [15] = molecular target: Gal(b1-4)Glc6S
# In short: as §1
# [16] = molecular target: Gal(b1-4)GlcNAc
# In short: as §1
# [17] = molecular target: Gal(b1-4)GlcNAc(b1-2)Man
# In short: as §1
# [18] = molecular target: Gal(b1-4)GlcNAc(b1-3)Gal(b1-4)[Fuc(a1-3)GlcNAc(b1-6)]Gal(b1-4)Glc
# In short: as §1
# [19] = molecular target: Gal3S(b1-4)Glc6S
# In short: as §1
# [20] = molecular target: Gal3S6S(b1-4)GlcNAc
# In short: as §1
# [21] = molecular target: Gal4S6S(b1-4)GlcNAc
# In short: as §1
# [22] = molecular target: GalNAc(b1-3)Gal
# In short: as §1
# [23] = molecular target: GalNAc(b1-4)GlcNAc(b1-2)Man(a1-3)[GalNAc(b1-4)GlcNAc(b1-2)Man(a1-6)]Man(b1-4)GlcNAc(b1-4)GlcNAc
# In short: as §1
# [24] = molecular target: GlcNAc(a1-4)Gal(b1-4)GlcNAc(b1-3)Gal(b1-4)[Fuc(a1-3)]GlcNAc(b1-3)Gal(b1-4)[Fuc(a1-3)]GlcNAc
# In short: as §1
# [25] = molecular target: GlcNAc(a1-6)Gal(b1-4)GlcNAc
# In short: as §1
# [26] = molecular target: GlcNAc(b1-2)[GlcNAc(b1-6)]Man(a1-6)[GlcNAc(b1-2)Man(a1-3)]Man(b1-4)GlcNAc(b1-4)GlcNAc
# In short: as §1
# [27] = molecular target: Man(b1-4)GlcNAc
# In short: as §1
# [28] = molecular target: Neu5Ac(a2-3)Gal(b1-3)[Fuc(a1-4)]GlcNAc(b1-3)Gal(b1-3)[Fuc(a1-4)]GlcNAc
# In short: as §1
# [29] = molecular target: Neu5Ac(a2-3)Gal(b1-4)GlcNAc(b1-3)Gal(b1-4)GlcNAc
# In short: as §1
# [30] = molecular target: Neu5Ac(a2-3)Gal(b1-4)GlcNAc(b1-3)Gal(b1-4)[Fuc(a1-3)]GlcNAc
# In short: as §1
# [31] = molecular target: GlcA(b1-6)Gal
# In short: as §1
# [32] = molecular target: GlcNAc(a1-3)Gal(b1-4)GlcNAc
# In short: as §1
# [33] = molecular target: GlcNAc(b1-2)Gal(b1-3)GalNAc
# In short: as §1
# [34] = molecular target: GlcNAc(b1-2)[GlcNAc(b1-6)]Man(a1-6)[GlcNAc(b1-2)Man(a1-3)][GlcNAc(b1-4)]Man(b1-4)GlcNAc(b1-4)GlcNAc
# In short: as §1
# [35] = molecular target: Man(a1-2)Man(a1-2)Man(a1-3)Man
# In short: as §1
# [36] = molecular target: Man(a1-2)Man(a1-6)[Man(a1-3)]Man(a1-6)[Man(a1-2)Man(a1-2)Man(a1-3)]Man
# In short: as §1
# [37] = molecular target: Man(a1-3)[Man(a1-6)]Man(a1-6)[Man(a1-3)]Man
# In short: as §1
# [38] = molecular target: Man(a1-6)Man
# In short: as §1
# [39] = molecular target: Neu5Ac(a2-6)Gal(b1-4)GlcNAc(b1-2)Man(a1-3)[GlcNAc(b1-2)Man(a1-6)]Man(b1-4)GlcNAc(b1-4)GlcNAc
# In short: as §1
# [40] = molecular target: Neu5Ac(a2-6)Gal(b1-4)GlcNAc(b1-2)Man(a1-6)[Gal(b1-4)GlcNAc(b1-2)Man(a1-3)]Man(b1-4)GlcNAc(b1-4)GlcNAc
# In short: as §1
# [41] = molecular target: Neu5Ac(a2-6)Gal(b1-4)GlcNAc(b1-2)Man(a1-6)[GlcNAc(b1-2)Man(a1-3)]Man(b1-4)GlcNAc(b1-4)GlcNAc
# In short: as §1
# [42] = molecular target: Neu5Ac(a2-6)Gal(b1-4)GlcNAc(b1-3)Gal(b1-4)[Fuc(a1-3)]GlcNAc(b1-3)Gal(b1-4)[Fuc(a1-3)]GlcNAc
# In short: as §1
# [43] = molecular target: Neu5Ac(a2-6)GalNAc
# In short: as §1
# [44] = molecular target: Neu5Ac(a2-6)GlcNAc(b1-4)GlcNAc(b1-4)GlcNAc
# In short: as §1
# [45] = molecular target: Neu5Ac(a2-8)Neu5Ac(a2-8)Neu5Ac(a2-3)[GalNAc(b1-4)]Gal(b1-4)Glc
# In short: as §1
binder,measurement,setting,value
B1,glycan array binding signal (z-score),[1],-0.701
same,glycan array binding signal (z-score),[2],3.68
same,glycan array binding signal (z-score),[3],-0.784
same,glycan array binding signal (z-score),[4],2.73
same,glycan array binding signal (z-score),[5],3.6
same,glycan array binding signal (z-score),[6],-0.108
same,glycan array binding signal (z-score),[7],-0.062
same,glycan array binding signal (z-score),[8],0.55
same,glycan array binding signal (z-score),[9],2.63
same,glycan array binding signal (z-score),[10],-0.354
same,glycan array binding signal (z-score),[11],1.53
same,glycan array binding signal (z-score),[12],-0.989
same,glycan array binding signal (z-score),[13],2.77
same,glycan array binding signal (z-score),[14],0.383
same,glycan array binding signal (z-score),[15],0.209
same,glycan array binding signal (z-score),[16],0.172
same,glycan array binding signal (z-score),[17],0.267
same,glycan array binding signal (z-score),[18],-0.518
same,glycan array binding signal (z-score),[19],-0.411
same,glycan array binding signal (z-score),[20],-0.261
same,glycan array binding signal (z-score),[21],0.014
same,glycan array binding signal (z-score),[22],-1.36
same,glycan array binding signal (z-score),[23],2.58
same,glycan array binding signal (z-score),[24],6.43
same,glycan array binding signal (z-score),[25],-0.166
same,glycan array binding signal (z-score),[26],-0.347
same,glycan array binding signal (z-score),[27],-0.439
same,glycan array binding signal (z-score),[28],3.13
same,glycan array binding signal (z-score),[29],0.462
same,glycan array binding signal (z-score),[30],0.647
B2,glycan array binding signal (z-score),[31],1.96
same,glycan array binding signal (z-score),[32],-0.73
same,glycan array binding signal (z-score),[24],2.68
same,glycan array binding signal (z-score),[33],-0.975
same,glycan array binding signal (z-score),[34],-0.104
same,glycan array binding signal (z-score),[35],-0.176
same,glycan array binding signal (z-score),[36],3.6
same,glycan array binding signal (z-score),[37],-0.102
same,glycan array binding signal (z-score),[38],0.051
same,glycan array binding signal (z-score),[39],-0.321
same,glycan array binding signal (z-score),[40],3.22
same,glycan array binding signal (z-score),[41],-1.48
same,glycan array binding signal (z-score),[42],0.139
same,glycan array binding signal (z-score),[43],-0.893
same,glycan array binding signal (z-score),[44],0.867
same,glycan array binding signal (z-score),[45],-0.341
